Assay results taken from PubChem BioAssay (Tox21).
Several values for one entry are separate records, joined by “and”; a condition that tells them apart may be missing. Identical values can stand only once. Some structures have more than one record in an assay (separate samples or runs), and their calls can disagree. Activity calls are given as the source filed them. A call without a number means that no potency is given here. Unless noted, calls come from the whole dose curve; as a rule, active = well fitted curve in the direction sought with a large enough effect in the repeat runs; inconclusive = weak or mixed curves; inactive = no such curve, though single readings can be large; an effect the other way counts as inactive or inconclusive.

Tests used:
[1] = qHTS assay to identify small molecule antagonists of the thyroid receptor (TR) signaling pathway - cell viability counter screen (AID 743064); note: nearly all actives have a fitted effect of over 50% in size; note: potency is the fitted concentration of half-maximal effect
Outline: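 Counter screen for cytotoxicity: compound plus T3 (1 nM final) on GH3.TRE-Luc cells, 23.5 h at 37 °C, then fluorescence viability readout with CellTiter-Fluor.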

[2] = test system: thyroid hormone receptor (rat, GH3 cells); test: qHTS assay to identify small molecule agonists of the thyroid receptor (TR) signaling pathway (AID 743066; calls by dose curve)
[3] = target: Estrogen receptor (Homo sapiens) (UniProt P03372); test: qHTS assay to identify small molecule antagonists of the estrogen receptor alpha (ER-alpha) signaling pathway (AID 743069; active = well fitted curve in the direction sought with a large enough effect in the signal ratio in the repeat runs, not every such curve was filed as active; inconclusive = weak or mixed curves, or effect the other way; inactive = no such curve, though single readings can be large or run the other way; the % refers to the signal ratio; note: potency is the fitted concentration of half-maximal effect)
Sequence of Estrogen receptor (Homo sapiens) (P03372 whole entry, looked up): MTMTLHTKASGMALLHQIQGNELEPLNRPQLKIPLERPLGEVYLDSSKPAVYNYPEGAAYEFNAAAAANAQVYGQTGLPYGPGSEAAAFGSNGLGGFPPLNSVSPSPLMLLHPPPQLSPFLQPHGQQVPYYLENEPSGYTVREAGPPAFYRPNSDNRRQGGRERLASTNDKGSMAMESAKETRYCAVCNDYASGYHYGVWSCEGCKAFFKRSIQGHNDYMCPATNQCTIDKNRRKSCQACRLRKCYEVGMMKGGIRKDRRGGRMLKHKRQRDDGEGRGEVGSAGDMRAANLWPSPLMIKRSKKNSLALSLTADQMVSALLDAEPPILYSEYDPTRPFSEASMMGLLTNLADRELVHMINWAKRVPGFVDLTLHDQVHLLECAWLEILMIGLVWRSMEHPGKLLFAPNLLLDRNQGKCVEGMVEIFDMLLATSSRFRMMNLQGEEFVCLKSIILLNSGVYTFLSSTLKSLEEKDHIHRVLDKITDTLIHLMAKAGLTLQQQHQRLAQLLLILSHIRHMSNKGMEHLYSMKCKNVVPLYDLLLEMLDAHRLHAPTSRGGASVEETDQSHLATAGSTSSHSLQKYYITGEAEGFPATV
Outline: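 Fluorescence intensity from a beta-lactamase FRET substrate served as the read-out. Cells: HEK293 with stably integrated ER-alpha-UAS-bla reporter. Agonist 17beta-estradiol was co-added with compounds; incubation 18 hr at 37C, substrate 2 hr at room temperature.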

[4] = qHTS assay to identify small molecule antagonists of the estrogen receptor alpha (ER-alpha) signaling pathway - cell viability counter screen (AID 743074; calls by dose curve; note: nearly all actives have a fitted effect of over 45% in size)
[5] = target: Estrogen receptor (Homo sapiens) (UniProt P03372); test: qHTS assay to identify small molecule agonists of the estrogen receptor alpha (ER-alpha) signaling pathway (AID 743075; calls by dose curve; note: potency is the fitted concentration of half-maximal effect)
[6] = target: Estrogen receptor (Homo sapiens) (UniProt P03372); test: qHTS assay to identify small molecule agonists of the estrogen receptor alpha (ER-alpha) signaling pathway using the BG1 cell line (AID 743079); note: nearly all actives have a fitted effect of over 20% in size; note: potency is the fitted concentration of half-maximal effect
[7] = qHTS assay to identify small molecule antagonists of the estrogen receptor alpha (ER-alpha) signaling pathway using the BG1 cell line (AID 743080; calls by dose curve;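 note: BG1 cells stimulated with 17beta-estradiol alongside compound; series mostly up to about 70 µM; nearly all actives have a fitted effect of over 25% in size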)
Outline: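 Luminescence from a 4×ERE-luciferase reporter in BG1-Luc-4E2 cells served as read-out. Cells, pre-cultured 5 days in stripped-serum phenol-red-free medium, were exposed to compound with 17beta-estradiol co-stimulation for 21.5 h at 37 C.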

[8] = qHTS assay to identify small molecule antagonists of the estrogen receptor alpha (ER-alpha) signaling pathway using the BG1 cell line - cell viability counter screen (AID 743081);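 note: compound given together with 17beta-estradiol as the ER stimulus; nearly all actives have a fitted effect of over 45% in size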; note: potency is the fitted concentration of half-maximal effect
[9] = target: Aromatase (Homo sapiens) (UniProt P11511); test: qHTS assay to identify aromatase inhibitors (AID 743083); note: nearly all actives have a fitted effect of over 55% in size; note: potency is the fitted concentration of half-maximal effect
Sequence of Aromatase (Homo sapiens) (P11511 whole entry, looked up): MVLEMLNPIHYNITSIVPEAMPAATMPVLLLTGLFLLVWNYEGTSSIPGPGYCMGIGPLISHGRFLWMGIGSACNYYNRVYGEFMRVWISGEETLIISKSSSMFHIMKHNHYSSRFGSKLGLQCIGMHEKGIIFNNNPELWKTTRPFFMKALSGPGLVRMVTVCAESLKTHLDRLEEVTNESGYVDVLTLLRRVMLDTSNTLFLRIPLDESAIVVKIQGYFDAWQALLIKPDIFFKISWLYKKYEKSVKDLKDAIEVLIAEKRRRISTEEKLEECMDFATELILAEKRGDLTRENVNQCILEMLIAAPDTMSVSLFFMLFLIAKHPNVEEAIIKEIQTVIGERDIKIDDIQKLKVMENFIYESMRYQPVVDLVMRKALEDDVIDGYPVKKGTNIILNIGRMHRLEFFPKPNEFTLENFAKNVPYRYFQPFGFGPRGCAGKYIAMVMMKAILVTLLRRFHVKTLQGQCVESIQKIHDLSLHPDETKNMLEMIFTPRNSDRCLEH

[10] = qHTS assay to identify aromatase inhibitors - cell viability counter screen (AID 743084);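 note: cells stimulated with testosterone during compound exposure; nearly all actives have a fitted effect of over 55% in size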; note: potency is the fitted concentration of half-maximal effect
[11] = target: Aryl hydrocarbon receptor (Homo sapiens) (UniProt P35869); test: qHTS assay to identify small molecule that activate the aryl hydrocarbon receptor (AhR) signaling pathway (AID 743085); note: nearly all actives have a fitted effect of over 15% in size; note: potency is the fitted concentration of half-maximal effect;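 for activation: HG2L7.5c1 human HepG2 liver cells with stably integrated DRE-driven firefly reporter; series mostly up to about 70 µM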
Sequence of Aryl hydrocarbon receptor (Homo sapiens) (P35869 whole entry, looked up): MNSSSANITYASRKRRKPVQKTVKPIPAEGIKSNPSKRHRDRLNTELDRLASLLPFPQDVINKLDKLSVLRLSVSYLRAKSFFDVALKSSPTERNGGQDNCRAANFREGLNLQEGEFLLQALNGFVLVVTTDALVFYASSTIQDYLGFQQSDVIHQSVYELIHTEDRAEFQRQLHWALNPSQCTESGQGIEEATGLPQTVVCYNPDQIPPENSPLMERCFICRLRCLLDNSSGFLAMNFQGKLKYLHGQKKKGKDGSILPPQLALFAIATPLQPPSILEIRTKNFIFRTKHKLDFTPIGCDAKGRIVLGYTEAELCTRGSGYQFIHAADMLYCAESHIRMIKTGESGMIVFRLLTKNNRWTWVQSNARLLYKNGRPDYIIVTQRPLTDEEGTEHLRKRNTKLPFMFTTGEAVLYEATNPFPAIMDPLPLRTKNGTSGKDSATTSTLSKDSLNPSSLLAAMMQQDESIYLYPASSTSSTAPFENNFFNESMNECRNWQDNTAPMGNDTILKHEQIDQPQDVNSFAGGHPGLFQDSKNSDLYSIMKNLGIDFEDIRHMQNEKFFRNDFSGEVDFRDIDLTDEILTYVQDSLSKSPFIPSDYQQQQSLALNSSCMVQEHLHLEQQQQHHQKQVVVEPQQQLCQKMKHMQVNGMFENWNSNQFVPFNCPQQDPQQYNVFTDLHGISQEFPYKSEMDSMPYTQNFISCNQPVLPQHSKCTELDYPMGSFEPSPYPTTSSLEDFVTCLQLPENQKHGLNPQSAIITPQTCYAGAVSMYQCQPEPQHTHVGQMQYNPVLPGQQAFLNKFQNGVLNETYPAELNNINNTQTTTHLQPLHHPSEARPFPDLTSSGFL
Outline: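 Measured in HG2L7.5c1 cells: CellTiter-Fluor signal (30 min incubation, 37C) for viability, then luciferase luminescence (30 min, room temperature). Compound contact time was 24 h at 37C, following a 5 h pre-incubation.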

[12] = target: Peroxisome proliferator-activated receptor gamma (Homo sapiens) (UniProt P37231); test: qHTS assay to identify small molecule agonists of the peroxisome proliferator-activated receptor gamma (PPARg) signaling pathway (AID 743094; active = well fitted activation curve with a large enough effect in the signal ratio in the repeat runs, not every such curve was filed as active; inconclusive = weak or mixed curves, or effect the other way; inactive = no such curve, though single readings can be large or run the other way; the % refers to the signal ratio)
Sequence of Peroxisome proliferator-activated receptor gamma (Homo sapiens) (P37231 whole entry, looked up): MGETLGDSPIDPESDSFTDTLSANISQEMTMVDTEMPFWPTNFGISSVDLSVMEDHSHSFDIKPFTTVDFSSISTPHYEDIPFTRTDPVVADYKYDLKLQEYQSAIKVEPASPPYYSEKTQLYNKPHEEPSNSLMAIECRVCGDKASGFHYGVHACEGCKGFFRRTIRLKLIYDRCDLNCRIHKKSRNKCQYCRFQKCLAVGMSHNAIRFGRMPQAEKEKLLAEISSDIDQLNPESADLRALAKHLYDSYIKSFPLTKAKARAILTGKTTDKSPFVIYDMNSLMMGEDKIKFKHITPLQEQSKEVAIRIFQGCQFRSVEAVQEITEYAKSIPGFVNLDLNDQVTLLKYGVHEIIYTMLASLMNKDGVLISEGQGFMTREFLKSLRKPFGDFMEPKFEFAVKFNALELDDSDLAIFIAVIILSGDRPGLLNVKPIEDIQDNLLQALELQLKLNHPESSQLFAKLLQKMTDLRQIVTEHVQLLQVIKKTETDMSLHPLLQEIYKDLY
Outline: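 Fluorescence-based beta-lactamase readout in HEK293H PPARg UAS-bla cells after 17 h compound exposure (37C) and 1 h B/G FRET substrate incubation at room temperature.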

[13] = qHTS assay to identify small molecule antagonists of the peroxisome proliferator-activated receptor gamma (PPARg) signaling pathway - cell viability counter screen (AID 743194); note: nearly all actives have a fitted effect of over 55% in size
Outline: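 Viability was measured as CellTiter-Glo luminescence in GeneBLAzer PPARg UAS-bla HEK293H cells. These cells had been exposed 17 h at 37 C to compounds together with rosiglitazone at 50 nM final, with the beta-lactamase readout taken in the same wells.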

[14] = qHTS assay for small molecule agonists of the antioxidant response element (ARE) signaling pathway (AID 743202; active = well fitted activation curve with a large enough effect in the signal ratio in the repeat runs, not every such curve was filed as active; inconclusive = weak or mixed curves, or effect the other way; inactive = no such curve, though single readings can be large or run the other way; the % refers to the signal ratio; note: potency is the fitted concentration of half-maximal effect)
Outline: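 Beta-lactamase reporter activity, read as fluorescence intensity, reflects ARE/Nrf2 pathway induction in HepG2 cells after 16 h compound exposure at 37 C; substrate loading was 2 h at room temperature.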

[15] = qHTS assay for small molecule agonists of the antioxidant response element (ARE) signaling pathway - cell viability counter screen (AID 743203; calls by dose curve; note: nearly all actives have a fitted effect of over 55% in size; note: potency is the fitted concentration of half-maximal effect)
Outline: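 Parallel cytotoxicity read-out for the ARE-bla screen: HepG2 reporter cells, 16 hrs with compounds, then CellTiter-Glo luminescence.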

[16] = qHTS assay for small molecule activators of the heat shock response signaling pathway - cell viability counter screen (AID 743209); note: nearly all actives have a fitted effect of over 50% in size; note: potency is the fitted concentration of half-maximal effect
Outline: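 To flag cytotoxic compounds, HSE-bla HeLa cells plated at 1500 cells/well were dosed for 5 h at 37 C, followed by the reporter FRET read and then CellTiter-Glo, with luminescence recorded 30 min after reagent addition.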

[17] = qHTS assay for small molecule activators of the heat shock response signaling pathway (AID 743210; active = well fitted activation curve with a large enough effect in the signal ratio in the repeat runs, with a control signal flat, not every such curve was filed as active; inconclusive = weak or mixed curves; the % refers to the signal ratio;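 note: HeLa cells with beta-lactamase reporter driven by heat shock elements; series mostly up to about 63 µM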)
Outline: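 Fluorescence from a cleaved B/G FRET substrate (2.5 h, room temp) reports HSE-driven beta-lactamase in HeLa cells treated 5 h at 37 C with DMSO-dissolved compounds.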

[18] = qHTS assay to identify small molecule that activate the aryl hydrocarbon receptor (AhR) signaling pathway - cell viability counter screen (AID 743086);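 note: HepG2 liver cells carrying the AhR DRE luciferase reporter; series mostly up to about 70 µM; nearly all actives have a fitted effect of over 45% in size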
Outline: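 Cytotoxicity counter screen: CellTiter-Fluor signal (30 min, 37 C) in 4000 HepG2 cells/well carrying the DRE-luciferase reporter, following 24 h compound exposure at 37 C.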

[19] = qHTS assay to identify small molecule antagonists of the thyroid receptor (TR) signaling pathway (AID 743065); note: nearly all actives have a fitted effect of over 55% in size; note: potency is the fitted concentration of half-maximal effect
Outline: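 Antagonism measured as loss of luciferase signal in GH3 cells stably carrying a TRE-luciferase reporter, co-treated with compound and T3 (1 nM final) for 23.5 h at 37 C. Viability was read in the same well by CellTiter-Fluor.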

[20] = target: Peroxisome proliferator-activated receptor gamma (Homo sapiens) (UniProt P37231); test: qHTS assay to identify small molecule antagonists of the peroxisome proliferator-activated receptor gamma (PPARg) signaling pathway (AID 743191; calls by dose curve; note: nearly all actives have a fitted effect of over 30% in size; note: potency is the fitted concentration of half-maximal effect)
Outline: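 Beta-lactamase reporter under UAS control in HEK293H PPARg-bla cells; compound treatment 17 h at 37C. Read-out: fluorescence intensity after 1 h room-temperature incubation with LiveBLAzer B/G FRET substrate.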

SMILES | Potency [1] | Potency [2] | Potency [3] | Potency [4] | Potency [5] | Potency [6] | Potency [7] | Potency [8] | Potency [9] | Potency [10] | Potency [11] | Potency [12] | Potency [13] | Potency [14] | Potency [15] | Potency [16] | Potency [17] | Potency [18] | Potency [19] | Potency [20]
CCCCOCCOCCO | inactive | inactive | inactive | inactive | inactive | inactive | inactive | inactive | inactive and 61.1 µM (active) | inactive | inactive | inactive | inactive | inactive | inactive | inactive | inactive | – | – | –
CC1=CCC(C(C)(C)O)CC1 (stereo not drawn) | inactive | inactive | inactive | inactive | inactive | inactive | inactive | inactive | inactive | inactive | inactive | inactive | inactive | inactive | inactive | inactive | inactive | inactive | – | –
Cc1ccc(C(=O)c2cc(O)c(O)c([N+](=O)[O-])c2)cc1 | inactive and 61.1 µM (active) | inactive | – | – | – | – | – | 33.5 µM (active) and 54.5 µM (active) | – | inactive | inactive | – | – | – | 9.69 µM (active) | inactive | inactive | inactive | 68.6 µM (active) | –
COc1cccc2c1C(=O)c1c(O)c3c(c(O)c1C2=O)C[C@@](O)(C(=O)CO)C[C@@H]3O[C@H]1C[C@H](N)[C@H](O)[C@H](C)O1 | inactive and 1.68 µM (active) and 122 nM (active) | inactive | inactive and 6.01 µM [inconclusive] (active) and 3.46 µM [inconclusive] (active) | inactive | inactive and 2.68 µM [inconclusive] (active) and 15.5 µM [inconclusive] (active) | inactive | inactive | inactive and 27.3 µM (active) | inactive and 6.68 µM (active) and 1.72 µM (active) | inactive and 13.3 µM (active) and 12.2 µM (active) | inactive | inactive | inactive | 0.266 µM (active) | 13.7 µM (active) and 5.31 µM (active) | – | – | – | – | 2.37 µM (active)
NNc1ccc(C(=O)O)cc1 | inactive | inactive | – | inactive | – | – | – | inactive | inactive | inactive | inactive | inactive | inactive | inactive | inactive | inactive | inactive | – | inactive | –
NC=O | inactive | inactive | – | – | – | – | – | inactive | inactive | inactive | inactive | inactive | inactive | inactive | inactive | inactive | inactive | – | inactive | –
C=CC(C)(CCC=C(C)C)OC(C)=O (stereo not drawn) | inactive | inactive | inactive | inactive | inactive | inactive | inactive | inactive | inactive | inactive | inactive | inactive | inactive | inactive | inactive | inactive | inactive | – | – | inactive
Cn1cnc([N+](=O)[O-])c1Sc1ncnc2nc[nH]c12 | inactive | inactive | inactive | inactive | inactive | inactive | – | inactive | inactive | inactive | inactive and 19.2 µM (active) | inactive | inactive | 8.41 µM (active) | 0.382 µM (active) | inactive | – | – | – | –
OC(CCl)CCl | inactive | inactive | inactive | inactive | inactive | inactive | inactive | inactive | inactive | inactive | inactive | inactive | inactive | inactive | inactive | inactive | inactive | inactive | – | inactive
COc1ccccc1/C=C/C=O | 55.9 µM (active) | inactive | inactive | inactive | inactive | inactive | inactive | inactive | inactive | inactive | – | inactive | inactive | inactive | inactive | inactive | – | – | – | inactive
CCCCCCCCCCCO | inactive and 30.6 µM (active) | inactive | inactive | inactive | inactive | inactive | inactive | inactive | inactive and 27.3 µM (active) | inactive and 27.3 µM (active) | inactive | inactive | inactive | inactive | inactive and 61.1 µM (active) | inactive and 43.6 µM (active) | – | – | – | –
Cc1ccc(C)c(O)c1C | inactive | inactive | inactive | inactive | inactive | inactive | inactive | inactive | inactive | inactive | inactive | inactive | inactive | inactive | inactive | inactive | inactive | inactive | – | inactive
O=C(/C=C/c1ccccc1)OCc1ccccc1 | inactive | inactive | inactive | inactive | inactive | 29.8 µM (active) | inactive | inactive | inactive | inactive | inactive | inactive | inactive | – | inactive | inactive | inactive | inactive | – | –
O=c1oc(=O)c2cc3c(=O)oc(=O)c3cc12 | inactive | inactive | – | inactive | – | – | – | inactive | inactive | inactive | inactive | inactive | inactive | 2.73 µM (active) | inactive | inactive | inactive | – | inactive | inactive
